# From PubChem BioAssay (NCI)
# “And” between values parts separate entries of the source, which are not always exact repeats. Equal entries are not always repeated. About 83,000 compounds went through this panel and 20% of them were active in at least one assay; those are over-represented in the sample as a whole.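 Growth was measured after 48 h exposure to one concentration of compound in 96-well plates. Values under 10 count as active.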 The source made the active and inactive calls.
# System: HL-60(TB) leukemia
# Assay: NCI-60 one-dose screen, 48 h (100 = growth as untreated, 0 = no growth, -100 = all killed)
# Settings: 10 µM unless noted
row,SMILES,growth
1,CC(C)(C)n1cc(-c2ccnc(NCCNS(=O)(=O)c3cccc(F)c3)c2)c(-c2ccccc2)n1,73.5% (inactive)
2,O=C(O)C1C2CCC1C(O)C2 (stereo unspecified),94.6% (inactive) and 96% (inactive)
3,O=C(c1ccncc1)c1c(Cc2ccccc2)ccc2ccccc12,88.1% (inactive)
4,O=c1nc2c(-c3nc4ccccc4s3)n[nH]n2c2sc3c(c12)CCCC3,99.4% (inactive)
5,CCCCN[C@H]1CC[C@@]2(C)[C@@H](CC[C@@]3(C)[C@H]2[C@H](O)C[C@H]2/C(=C(\CCC=C(C)C)C(=O)OC)[C@@H](OC(C)=O)C[C@@]23C)[C@@H]1C,0.474% (active)
6,Fc1ccc(-n2cc(COc3ncnc4sc5c(c34)CCCC5)nn2)cc1Cl,101% (inactive)
